Source: PubChem BioAssay (National Center for Advancing Translational Sciences (NCATS))
Pf growth 96h: inhibits malaria parasite growth, 96 h | P. falciparum luciferase reporter growth, 96 h | Potency, µM (highest dose often 28.7 µM), inactives show at the top dose activity change, negative = inhibition, usual class: inhibitors | 320,000 tested, 6.9% active; note: potency is the fitted concentration of half-maximal effect; % is set by controls: 0 for no effect and ±100 for the full control effect
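Luminescence readout: decreased luciferase signal marks inhibited growth of reporter-expressing P. falciparum in infected red cells (2% hematocrit, 0.05% parasitemia final), exposed to compound two generations (96 h, 37 C, 5% CO2).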
SARS PLP yeast: SARS-CoV PLP inhibition in yeast; S. cerevisiae expressing SARS-CoV PLpro, growth rescue; Potency, µM (top dose mostly 32.9 µM), without a hit: at the highest dose activity, positive = growth rescue, hits mostly activators; 330,000 tested, 0.19% active; calls by dose curve; note: potency is the fitted concentration of half-maximal effect; 0% is about no effect; nearly all actives have a fitted effect of over 55% in size
Shiga inhibitor: inhibitors of Shiga toxin in Vero cells. Vero cells, Shiga toxin protein synthesis inhibition reporter. inhibition, % at 38.7 µM. 290,000 tested, 9.2% active. AID 2315; in the data active = inhibition mostly above about 28%, no sharp cut-off; inactive = mostly below about 43%; note: 0% is about no effect
AMA1-RON2 inh: inhibitors of Plasmodium falciparum AMA1-RON2 interaction. AlphaScreen AMA1-biotinylated RON2 peptide binding. Potency, µM (series often up to 58.2 µM), without a hit: at the highest dose activity change, negative = inhibition, actives largely listed as inhibitors. 360,000 tested, 0.2% active;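 note: potency is the fitted concentration of half-maximal effect; 0% = vehicle wells and -100% = peptide control; nearly all actives have a fitted effect of over 45% in size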
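AMA1 (3D7) with his tag at 25 nM final met compounds first, then biotinylated RON2 peptide at 25 nM; detection used donor plus acceptor beads, 10 µg/mL apiece, read by AlphaScreen after 30 min at room temperature.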
CHX counter: affects cycloheximide protein synthesis inhibition readout, counter-screen | 300,000 tested, 12% active | max response, % | cell reporter, cycloheximide protein synthesis inhibition counterscreen; in the data active = max response mostly above about 13%, no sharp cut-off; inactive = mostly below about 14%; note: read at 38.3 µM for the half of the compounds with a filed dose; 0% is about no effect
Pf growth 48h: P. falciparum growth inhibition at 48 hours (one generation); 310,000 tested, 5.9% active; P. falciparum luciferase growth in erythrocytes, 48 h; Potency, µM (series often up to 28.7 µM), without a hit: at the highest dose activity change, negative = inhibition, hits mostly inhibitors; note: potency is the fitted concentration of half-maximal effect; % is set by controls: 0 for no effect and ±100 for the full control effect
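Luciferase-expressing P. falciparum in infected erythrocytes (2% hematocrit, 0.1% parasitemia final) in RPMI 1640/0.5% Albumax were exposed to compound for 48 hours at 37 C, 5% CO2; growth read as luminescence.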
* marks the source's active call; other numbers are inactive results; [ ] = remark or other dose. This is a sample that favours compounds with a hit; in the whole collection about 19% have one here. Unless noted, calls come from the whole dose curve; as a rule, active = well fitted curve in the direction sought with a large enough effect; inconclusive = small, poorly fitted or top-dose-only effect, or another doubt; inactive = no such curve, though single readings can be large; an effect the other way counts as inactive or inconclusive.

For O=C(NCCc1cccs1)Nc1nnc([C@H]2C[C@H](O)[C@@H](CO)O2)s1 the results were AMA1-RON2 inh 5%.
Screening CCOC(=O)Cn1c2c(c(=N)c3c1CCC3)CCCC2 returned Pf growth 96h 0.19µM*, SARS PLP yeast 17%, Shiga inhibitor -5, AMA1-RON2 inh 17%, CHX counter -6 and Pf growth 48h inconclusive.
`COc1ccc(-c2nnc(SCc3csc(N)n3)n2C)cc1` gave Pf growth 96h inconclusive, SARS PLP yeast -2%, Shiga inhibitor -17, AMA1-RON2 inh 11%, CHX counter -4 and Pf growth 48h inconclusive.
For Cc1ccccc1C(=O)c1ccc2c(c1)n(C)c(=O)n2C the results were Pf growth 96h -17%, SARS PLP yeast 2%, Shiga inhibitor -21, AMA1-RON2 inh -5%, CHX counter -3 and Pf growth 48h -27%.
`O=c1[nH]c(C2CCN(S(=O)(=O)c3ccc(S(=O)(=O)NC4CC4)cc3)CC2)nc2c1nnn2Cc1ccccc1` gave Pf growth 96h 8%, SARS PLP yeast 2%, Shiga inhibitor -1, AMA1-RON2 inh 1%, CHX counter -4 and Pf growth 48h 3.7µM*.
For O=[N+]([O-])c1ccc2nc(/C=C/c3ccc(Cl)cc3)[nH]c2c1 the results were Pf growth 96h 8.3µM*, SARS PLP yeast -29%, Shiga inhibitor 153*, AMA1-RON2 inh -12%, CHX counter 60* and Pf growth 48h 8.3µM*.
Screening CCC1(c2ccccc2)NC(=O)N(CC(=O)Nc2ccc(N3CCCC3)cc2C)C1=O (stereo not drawn) returned Pf growth 96h 1%, SARS PLP yeast -17%, AMA1-RON2 inh -26% and Pf growth 48h inconclusive.
Screening Clc1ccc(/C=N/Nc2ncnc3ccccc23)cc1Cl returned Pf growth 96h inconclusive, SARS PLP yeast 6%, Shiga inhibitor 90*, AMA1-RON2 inh 4%, CHX counter 26* and Pf growth 48h -19%.
Screening COC(=O)c1ccc(Cn2cnc3c(cnn3-c3ccc(Cl)cc3)c2=O)o1 returned Pf growth 96h 2%, SARS PLP yeast 30%, Shiga inhibitor -11, AMA1-RON2 inh -24%, CHX counter -4 and Pf growth 48h 6%.
Screening COc1ccc(/C(C)=N/NC(=O)CNC(=O)/C=C\c2ccccc2OC)c(OC)c1 returned Pf growth 96h -13%, SARS PLP yeast -4%, Shiga inhibitor 31*, AMA1-RON2 inh 19%, CHX counter 14* and Pf growth 48h inconclusive.
For CCOC(=O)c1oc2cc(OC(C)=O)ccc2c(=O)c1-c1ccc(OC)c(OC)c1 the results were Pf growth 96h -7%, SARS PLP yeast 0%, Shiga inhibitor 32, AMA1-RON2 inh 1%, CHX counter -1 and Pf growth 48h -8%.
Screening O=C(C1=C[C@@H](c2ccccc2)C[C@@H](OCCCCO)O1)N1CCN(Cc2ccc3c(c2)OCO3)CC1 returned Pf growth 96h inconclusive, SARS PLP yeast 0%, Shiga inhibitor -24, AMA1-RON2 inh -8%, CHX counter -3 and Pf growth 48h inconclusive.
CCOC(=O)c1[nH]c2ccc(Br)cc2c1NC(=O)CCN1CCN(C(=O)OCC)CC1 was read as Pf growth 96h 9%, SARS PLP yeast -3%, Shiga inhibitor 0, AMA1-RON2 inh 12%, CHX counter 15 and Pf growth 48h 10µM*.
Cc1ccc(-c2nn(-c3cccc(F)c3)cc2CN2CCN(c3ccccn3)CC2)o1 was read as Pf growth 96h -26%[5.75 µM], SARS PLP yeast -1%, Shiga inhibitor 2, AMA1-RON2 inh -23%, CHX counter -1 and Pf growth 48h inconclusive.
C/C(=C\c1ccccc1)C(=O)Nc1nc2ccc([N+](=O)[O-])cc2s1 was read as Pf growth 96h 1%, SARS PLP yeast -4%, Shiga inhibitor -5, AMA1-RON2 inh -2%[11.6 µM], CHX counter 19* and Pf growth 48h 53%.
CC(NC(=O)COC(=O)c1cc(S(=O)(=O)N2CCOCC2)ccc1F)c1ccccc1 (stereo not drawn) was read as SARS PLP yeast 5% and AMA1-RON2 inh 11%.
Screening Cc1cc(C)nc(NC(=O)c2ccc(COc3ccccc3Cl)cc2)c1 returned Pf growth 96h 9.3µM*, SARS PLP yeast -1%, Shiga inhibitor 4, AMA1-RON2 inh -23%, CHX counter 0 and Pf growth 48h -5%.
CCCCNC(C(=O)Nc1ccc(Cl)c([N+](=O)[O-])c1)c1ccccc1 (stereo not drawn) was read as Pf growth 96h 12µM*, SARS PLP yeast -22%, Shiga inhibitor -6, AMA1-RON2 inh 8%, CHX counter -3 and Pf growth 48h inconclusive.
Cc1cc(C)n(CCNC(=O)[C@H]2O[C@@H](n3ccc(=O)[nH]c3=O)[C@H](O)[C@@H]2O)n1 was read as AMA1-RON2 inh 13%.
Cc1ccc2oc(C(=O)N(CCO)Cc3ccccc3)c(C)c2c1 was read as Pf growth 96h 4%, SARS PLP yeast -2%, Shiga inhibitor -3, AMA1-RON2 inh -5%, CHX counter -1 and Pf growth 48h 33%.
`O=C(Nc1nc2ccc(F)cc2s1)C1CCCO1` (stereo not drawn) gave Pf growth 96h 94%, SARS PLP yeast -1%, Shiga inhibitor 94*, AMA1-RON2 inh 13%, CHX counter 26* and Pf growth 48h 247%.
Screening Cc1ccc(CNc2ccc3c(c2)ncn3C(C)(C)C)cc1 returned Pf growth 96h 9%, SARS PLP yeast 5%, Shiga inhibitor 133*, AMA1-RON2 inh -20%, CHX counter 40* and Pf growth 48h -21%.
For C=CCNC(=S)Nc1sc2c(c1C(=O)OCC)CCN(C(=O)OCC)C2 the results were Pf growth 96h inconclusive, Shiga inhibitor 24, AMA1-RON2 inh 37%, CHX counter -1 and Pf growth 48h 13µM*.
`CCOC(=O)c1c(-c2ccccc2)csc1NC(=O)CCN1C(=O)c2ccccc2C1=O` gave Pf growth 96h 2.6µM*, SARS PLP yeast 12%, Shiga inhibitor 30, AMA1-RON2 inh -5%, CHX counter -1 and Pf growth 48h 12%.
For CCOc1cc(C(=S)N2CCCC2)ccc1OCC(=O)Nc1c(C)cc(C)cc1C the results were Pf growth 96h 41%, SARS PLP yeast 18%, Shiga inhibitor -4, AMA1-RON2 inh 31%, CHX counter -3 and Pf growth 48h 2.3µM*.
Screening COCc1c(C(=O)N2CCN(S(=O)(=O)c3ccccc3Cl)CC2)oc2ccccc12 returned Pf growth 96h inconclusive, SARS PLP yeast 11%, AMA1-RON2 inh -4% and Pf growth 48h 12µM*.
CCOC(=O)c1cnc(SCc2ccc(C(C)(C)C)cc2)nc1N was read as Pf growth 96h inconclusive, SARS PLP yeast -1%, Shiga inhibitor -12, AMA1-RON2 inh 2%, CHX counter -1 and Pf growth 48h inconclusive.
For O=C1OC[C@H](Cc2ccc3c(c2)OCO3)/C1=C\c1ccc2c(c1)OCO2 the results were Pf growth 96h 7%, SARS PLP yeast -2%, AMA1-RON2 inh -14% and Pf growth 48h 0%.
